Source: PubChem BioAssay (NCATS)
“And” between values parts separate entries of the source, which are not always exact repeats. Equal values may be shown once. Inconclusive results are not listed. Entries that show only a call come without a potency. Where a structure was tested more than once in an assay, its records may differ in their call. The source made the active and inactive calls. Unless noted, calls come from the whole dose curve; as a rule, active = well fitted curve in the direction sought with a large enough effect; inconclusive = small, poorly fitted or top-dose-only effect, or another doubt; inactive = no such curve, though single readings can be large; an effect the other way counts as inactive or inconclusive.

Columns and labels:
[1] = biological target: Rap guanine nucleotide exchange factor 4 (Homo sapiens) (UniProt Q8WZA2); assay: Confirmatory qHTS for agonist of cAMP-regulated guanine nucleotide exchange factor 4 (EPAC2) (AID 1645884); details: EPAC2 GEF activity, Rap1B-BODIPY-GDP fluorescence, percent relative to cAMP agonist control; series mostly up to 154 µM;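 note: nucleotide exchange releases bodipy-GDP from Rap1 and this lowers its fluorescence; nearly all actives have a fitted effect of over 65% in size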
Rap guanine nucleotide exchange factor 4 (Homo sapiens), sequence (Q8WZA2 whole entry, looked up): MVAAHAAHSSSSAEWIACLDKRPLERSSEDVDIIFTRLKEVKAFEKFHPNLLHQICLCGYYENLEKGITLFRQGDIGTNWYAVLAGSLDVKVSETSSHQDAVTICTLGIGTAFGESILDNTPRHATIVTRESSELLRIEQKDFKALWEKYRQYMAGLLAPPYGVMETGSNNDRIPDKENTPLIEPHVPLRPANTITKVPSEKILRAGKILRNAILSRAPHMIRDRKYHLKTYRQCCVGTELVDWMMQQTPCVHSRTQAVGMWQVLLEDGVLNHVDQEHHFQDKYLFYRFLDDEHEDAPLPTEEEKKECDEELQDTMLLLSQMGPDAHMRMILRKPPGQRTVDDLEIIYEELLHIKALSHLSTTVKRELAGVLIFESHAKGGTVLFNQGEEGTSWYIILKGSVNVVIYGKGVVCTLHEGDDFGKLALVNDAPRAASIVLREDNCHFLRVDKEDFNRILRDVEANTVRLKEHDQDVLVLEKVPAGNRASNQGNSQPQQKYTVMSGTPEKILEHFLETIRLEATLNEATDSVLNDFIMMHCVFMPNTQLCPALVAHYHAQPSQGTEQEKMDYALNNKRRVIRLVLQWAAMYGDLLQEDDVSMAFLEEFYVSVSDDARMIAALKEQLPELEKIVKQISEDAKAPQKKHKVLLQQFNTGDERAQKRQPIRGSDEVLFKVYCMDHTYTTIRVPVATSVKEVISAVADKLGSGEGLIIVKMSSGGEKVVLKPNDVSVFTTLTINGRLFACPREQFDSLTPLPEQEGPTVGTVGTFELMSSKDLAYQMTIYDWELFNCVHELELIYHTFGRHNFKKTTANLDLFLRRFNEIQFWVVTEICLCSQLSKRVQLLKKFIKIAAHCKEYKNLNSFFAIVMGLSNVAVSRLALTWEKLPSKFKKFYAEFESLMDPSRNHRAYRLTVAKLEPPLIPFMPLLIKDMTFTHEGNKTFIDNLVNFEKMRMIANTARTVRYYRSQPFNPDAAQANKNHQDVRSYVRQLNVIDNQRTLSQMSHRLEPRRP

[2] = biological target: Rap guanine nucleotide exchange factor 3 (Homo sapiens) (UniProt O95398); assay: Counterscreen qHTS for antagonist of cAMP-regulated guanine nucleotide exchange factor 3 (EPAC1) (AID 1645888); details: Rap1B-BODIPY-GDP nucleotide exchange, fluorescence; series mostly up to 30.8 µM;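 note: fluorescence loss as bound BODIPY-GDP is released from Rap1B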
Rap guanine nucleotide exchange factor 3 (Homo sapiens), sequence (O95398 whole entry, looked up): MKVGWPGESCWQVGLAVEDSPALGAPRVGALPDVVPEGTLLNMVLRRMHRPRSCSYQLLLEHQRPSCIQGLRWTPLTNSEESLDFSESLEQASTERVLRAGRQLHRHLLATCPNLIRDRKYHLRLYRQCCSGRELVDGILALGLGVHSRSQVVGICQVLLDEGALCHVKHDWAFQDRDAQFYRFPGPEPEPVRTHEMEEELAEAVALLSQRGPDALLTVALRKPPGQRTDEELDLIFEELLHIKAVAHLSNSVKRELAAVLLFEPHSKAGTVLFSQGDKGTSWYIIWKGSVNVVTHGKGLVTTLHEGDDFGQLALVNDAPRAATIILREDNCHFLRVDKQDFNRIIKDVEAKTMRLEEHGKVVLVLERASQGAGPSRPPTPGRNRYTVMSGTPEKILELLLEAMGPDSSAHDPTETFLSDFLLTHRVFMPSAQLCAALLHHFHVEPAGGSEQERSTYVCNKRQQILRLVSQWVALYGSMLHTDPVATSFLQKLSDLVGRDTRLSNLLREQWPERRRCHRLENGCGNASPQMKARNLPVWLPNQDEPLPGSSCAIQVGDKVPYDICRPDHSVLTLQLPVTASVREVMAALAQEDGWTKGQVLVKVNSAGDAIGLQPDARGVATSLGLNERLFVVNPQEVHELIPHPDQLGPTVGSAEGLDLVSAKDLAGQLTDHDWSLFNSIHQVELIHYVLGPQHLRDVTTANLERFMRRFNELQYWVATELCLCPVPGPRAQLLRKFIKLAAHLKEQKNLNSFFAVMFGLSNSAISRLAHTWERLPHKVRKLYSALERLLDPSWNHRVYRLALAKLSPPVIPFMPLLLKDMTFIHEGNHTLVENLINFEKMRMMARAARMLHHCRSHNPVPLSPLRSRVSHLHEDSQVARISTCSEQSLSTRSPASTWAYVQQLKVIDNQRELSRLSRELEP
In short: (§1)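 Rap1B-BODIPY-GDP 250 nM + GDP 50 uM; cpds 7-pt, final 9.74 nM–152 uM (activator mode) or from 7.32 nM upwards (inhibitor mode); RT; FI 480/540 nm at 5 and 30 min, then ± cAMP, reread.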

[3] = biological target: Rap guanine nucleotide exchange factor 3 (Homo sapiens) (UniProt O95398); assay: Counterscreen qHTS for agonist of cAMP-regulated guanine nucleotide exchange factor 3 (EPAC1) (AID 1645889); details: EPAC1 Rap1B-BODIPY-GDP exchange, fluorescence; series mostly up to 30.8 µM; note: nearly all actives have a fitted effect of over 40% in size
In short: as §1

[4] = NCATS anti-infectives library activity on HEK293 viability as a counter-qHTS vs the C. elegans viability qHTS (AID 1745854); details: HEK293 viability counter-screen; series mostly up to 41.8 µM
In short: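 CellTiter-Glo luminescence, read on a CCD imager, scored viability of HEK293 cells after 24 hr compound exposure at 37C. Library tested in several concentrations, 1:5 steps, up to 41.7 uM; digitonin served as control.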

[5] = Viability counterscreen for antagonist of constitutive androstane receptor (CAR) against the NCATS DSHEA and TCM libraries (AID 1794837); details: CAR reporter cell line viability counterscreen, qHTS; series mostly up to 40 µM;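 note: compound exposure lasted 24 h before viability reading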
In short: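 Cells: HepG2 line carrying CYP2B6 reporter and hCAR, seeded and attached 5 h. Then pin-transferred test substances plus agonist CITCO at 48 uM final; 24 h incubation; fluorogenic viability reagent, 1 h.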

[6] = Viability counterscreen for agonist of constitutive androstane receptor (CAR) against the NCATS DSHEA and TCM libraries (AID 1794838); details: HepG2 cell viability counterscreen, CAR agonist assay, co-treated with 0.75 µM CAR antagonist; series mostly up to 40 µM;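 note: HepG2 cells with CYP2B6 reporter and hCAR plus 0.75 µM PK11195 antagonist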
In short: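 Cell health was measured as CellTiter-Fluor signal in HepG2-CYP2B6-hCAR cells treated for 24 h with substances alongside the hCAR antagonist PK11195 (0.75 uM final).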

[7] = biological target: Nuclear receptor subfamily 1 group I member 3 (Homo sapiens) (UniProt Q14994); assay: Primary qHTS for agonist of constitutive androstane receptor (CAR) against the NCATS DSHEA and TCM libraries (AID 1794839); details: CAR agonist reporter cells, qHTS luminescence, CAR antagonist co-added at 0.75 µM; series mostly up to 40 µM; note: potency is the fitted concentration of half-maximal effect
Nuclear receptor subfamily 1 group I member 3 (Homo sapiens), sequence (Q14994 whole entry, looked up): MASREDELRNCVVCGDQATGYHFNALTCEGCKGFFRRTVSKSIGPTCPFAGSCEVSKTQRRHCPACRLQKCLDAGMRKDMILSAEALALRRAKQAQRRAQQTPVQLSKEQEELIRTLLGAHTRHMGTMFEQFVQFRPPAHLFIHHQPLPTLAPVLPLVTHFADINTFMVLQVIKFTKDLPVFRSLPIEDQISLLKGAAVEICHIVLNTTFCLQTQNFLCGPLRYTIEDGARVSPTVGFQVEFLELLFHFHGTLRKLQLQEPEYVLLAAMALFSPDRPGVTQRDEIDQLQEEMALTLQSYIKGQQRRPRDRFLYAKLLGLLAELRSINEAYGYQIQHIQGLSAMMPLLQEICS
In short: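 qHTS, agonist mode: HepG2-CYP2B6-hCAR, 2,500 cells/well, 5 h attach; cpds + PK11195 0.75 µM final; 24 h, 37 °C, 5% CO2. Readouts: CellTiter-Fluor (405/540 nm), then ONE-Glo luminescence.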

[8] = HepG2 viability counterscreen (readout 2: ATP content) against the NCATS DSHEA and TCM libraries (AID 1794840); details: ATP content luminescence; series mostly up to 27.3 µM
In short: (§2)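 Same wells read twice: first fluorescence from cleaved GF-AFC substrate (25 uM final, 30 min, 37C) for live-cell protease, then CellTiter-Glo luminescence after 30 min at room temperature for ATP. HepG2 cells were exposed ~24 h to substances.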

[9] = HepG2 viability counterscreen (readout 1: protease activity) against the NCATS DSHEA and TCM libraries (AID 1794841); details: qHTS concentration series; series mostly up to 27.3 µM;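 note: cells exposed to compounds for about 24 h before the protease read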
In short: as §2

[10] = biological target: Glutathione peroxidase 1 (Homo sapiens) (UniProt P07203); assay: Primary qHTS Assay for Inhibitors of Recombinant Selenoprotein Glutathione Peroxidase 1 (GPX1) (AID 1845191); details: recombinant GPX1, GR-coupled NADPH fluorescence, 15 min; series mostly up to 48.8 µM; note: nearly all actives have a fitted effect of over 65% in size; note: potency is the fitted concentration of half-maximal effect
Glutathione peroxidase 1 (Homo sapiens), sequence (P07203 whole entry, looked up): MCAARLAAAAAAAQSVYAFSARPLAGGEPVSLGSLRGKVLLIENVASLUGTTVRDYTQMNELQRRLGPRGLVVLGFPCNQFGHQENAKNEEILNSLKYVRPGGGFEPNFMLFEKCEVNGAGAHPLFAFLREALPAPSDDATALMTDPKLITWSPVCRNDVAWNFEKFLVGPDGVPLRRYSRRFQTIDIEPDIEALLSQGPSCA
In short: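 NADPH consumption tracked by fluorescence at 340/450 nm between t=0 and t=15 min, room temperature. Final mix: 10 nM GPX1, 100 nM glutathione reductase, 1 mM GSH, 0.5 mM NADPH, 0.5 mM cumene hydroperoxide, 0.01% BSA; 30 min compound–enzyme preincubation.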

[11] = biological target: Phospholipid hydroperoxide glutathione peroxidase GPX4 (Homo sapiens) (UniProt P36969); assay: Primary qHTS Assay for Inhibitors of Recombinant Selenoprotein Glutathione Peroxidase 4 (GPX4) (AID 1845192); details: recombinant GPX4, GR-coupled NADPH fluorescence, 15 min; series mostly up to 50 µM; note: nearly all actives have a fitted effect of over 65% in size; note: potency is the fitted concentration of half-maximal effect
Phospholipid hydroperoxide glutathione peroxidase GPX4 (Homo sapiens), sequence (P36969 whole entry, looked up): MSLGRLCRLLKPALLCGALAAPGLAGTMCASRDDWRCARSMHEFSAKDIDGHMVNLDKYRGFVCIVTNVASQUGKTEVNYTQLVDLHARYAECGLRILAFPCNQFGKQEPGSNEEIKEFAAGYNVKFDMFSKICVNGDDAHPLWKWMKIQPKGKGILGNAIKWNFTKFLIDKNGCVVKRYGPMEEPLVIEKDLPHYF
In short: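 NADPH consumption followed by fluorescence at 340/450 nm, t=0 and after 15 min at room temperature. Reaction started with cumene hydroperoxide (0.5 mM final) after 30 min compound–GPX4 preincubation; final 200 nM GPX4, 100 nM GR, 1 mM GSH, 0.5 mM NADPH.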

[12] = biological target: Cytochrome P450 2D6 (Homo sapiens) (UniProt P10635); assay: qHTS for inhibitors of CYP2D6 against the NCATS DSHEA and TCM libraries (AID 1919972); details: CYP2D6 enzymatic inhibition, luminescence qHTS; series mostly up to 34.1 µM
Cytochrome P450 2D6 (Homo sapiens), sequence (P10635 whole entry, looked up): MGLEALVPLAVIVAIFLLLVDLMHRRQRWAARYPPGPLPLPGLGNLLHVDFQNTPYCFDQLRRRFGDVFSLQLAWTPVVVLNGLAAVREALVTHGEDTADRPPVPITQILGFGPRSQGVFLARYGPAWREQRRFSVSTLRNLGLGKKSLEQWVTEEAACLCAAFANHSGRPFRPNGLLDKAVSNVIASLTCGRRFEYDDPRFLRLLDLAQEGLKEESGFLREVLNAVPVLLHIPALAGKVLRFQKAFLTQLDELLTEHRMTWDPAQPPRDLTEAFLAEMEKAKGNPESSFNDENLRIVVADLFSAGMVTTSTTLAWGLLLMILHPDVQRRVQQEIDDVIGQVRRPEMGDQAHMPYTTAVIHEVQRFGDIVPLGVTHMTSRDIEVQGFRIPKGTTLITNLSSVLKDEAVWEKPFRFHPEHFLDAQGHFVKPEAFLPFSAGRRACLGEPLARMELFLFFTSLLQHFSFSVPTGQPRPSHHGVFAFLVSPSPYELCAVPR
In short: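 qHTS, concentration–response format with most substances from 19.5 nM. CYP2D6 + pro-luciferin substrate, 15 min with compound, then 1x NADPH regen, 30–45 min RT dark. Glo detection 30 min, luminescence. Quinidine control.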

[13] = NCATS anti-infectives library activity on the primary C. elegans qHTS viability assay (AID 1745855; calls by dose curve; note: potency is the fitted concentration of half-maximal effect); details: C. elegans worm area imaging, day 7; series mostly up to 41.8 µM
In short: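 Titration-based screen in worms: eggs hatched overnight in M9, L1 larvae fed TOP10 capsules in S medium with compound, incubated 21 °C for 7 days; fluorescent objects gated by size and intensity at days 0, 3 and 7.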

[14] = biological target: Rap guanine nucleotide exchange factor 4 (Homo sapiens) (UniProt Q8WZA2); assay: Confirmatory qHTS for antagonist of cAMP-regulated guanine nucleotide exchange factor 4 (EPAC2) (AID 1645885); details: EPAC2 Rap1B-BODIPY-GDP exchange fluorescence, biochemical; series mostly up to 114 µM; note: nearly all actives have a fitted effect of over 25% in size; note: potency is the fitted concentration of half-maximal effect

Question: Which outcome [1] does the source give for Oc1ccc(/C=C/c2cc(O)cc(O)c2)cc1 here?
Answer: inactive

Question: And the outcome [2]?
Answer: inactive

Question: What about the outcome [3] of the same compound?
Answer: inactive

Question: What about the outcome [4] of the same compound?
Answer: inactive

Question: What about the outcome [5] of the same compound?
Answer: inactive

Question: What about the outcome [6] of the same compound?
Answer: inactive

Question: What about the Potency [7] of the same compound?
Answer: 31.6 µM (active)

Question: And the outcome [8]?
Answer: inactive

Question: And the outcome [9]?
Answer: inactive

Question: And the Potency [10]?
Answer: inactive

Question: What about the Potency [11] of the same compound?
Answer: inactive

Question: And the outcome [12]?
Answer: inactive

Question: With CCOC(=O)Oc1c(OC)cc(C(=O)O[C@@H]2C[C@@H]3CN4CCc5c([nH]c6cc(OC)ccc56)[C@H]4C[C@@H]3[C@H](C(=O)OC)[C@H]2OC)cc1OC as the compound, how does the outcome [1] read?
Answer: inactive

Question: What about the Potency [11] of the same compound?
Answer: 15.8 µM (active)

Question: With CCN(CC)C(=S)S as the compound, how does the outcome [4] read?
Answer: inactive

Question: Which results are given for CCCC(CCC)C(=O)OC1C[C@H]2CC[C@@H](C1)[N+]2(C)C (stereo partly specified)?
Answer: outcome [4]: inactive; Potency [10]: inactive; Potency [11]: inactive

Question: With C=CC[C@@H]1/C=C(\C)C[C@H](C)C[C@H](OC)[C@H]2O[C@@](O)(C(=O)C(=O)N3CCCC[C@H]3C(=O)O[C@H](/C(C)=C/[C@@H]3CC[C@@H](O)[C@H](OC)C3)[C@H](C)[C@@H](O)CC1=O)[C@H](C)C[C@@H]2OC as the compound, how does the outcome [1] read?
Answer: inactive

Question: What about the outcome [4] of the same compound?
Answer: inactive

Question: And the Potency [13]?
Answer: 3.65 µM (active)

Question: What about the Potency [10] of the same compound?
Answer: inactive and 2.55 µM (active)

Question: What about the Potency [11] of the same compound?
Answer: inactive and 2.82 µM (active)

Question: What does the source list for C=CC(C)(O)CC/C=C(\C)CCC=C(C)C (stereo unspecified)?
Answer: outcome [1]: inactive; Potency [14]: 44.1 µM (active)

Question: Which outcome [1] does the source give for COc1ccc(/C=C/C(=O)O)cc1 here?
Answer: inactive

Question: And the Potency [14]?
Answer: inactive

Question: For Cc1c(O)c(=O)ccn1C, which outcome [4] is on record?
Answer: inactive

Question: What about the Potency [10] of the same compound?
Answer: inactive

Question: What about the Potency [11] of the same compound?
Answer: inactive

Question: With Nc1nccs1 as the compound, how does the outcome [4] read?
Answer: inactive

Question: With CC(C)[C@@H](C)/C=C/[C@@H](C)[C@H]1CC[C@H]2/C(=C/C=C3\C[C@@H](O)CC[C@@H]3C)CCC[C@]12C as the compound, how does the outcome [1] read?
Answer: inactive

Question: What about the Potency [10] of the same compound?
Answer: inactive

Question: Which results are given for NCCCC[C@H](N)C(=O)O?
Answer: activity change, negative = cytotoxicity [4]: -19.5% [at 0.334 µM] (inactive); outcome [10]: inactive [at 0.4 µM]; outcome [11]: inactive [at 0.409 µM]

Question: Which outcome [4] does the source give for CC[C@H]1OC(=O)[C@H](C)[C@@H](O[C@H]2C[C@@](C)(OC)[C@@H](O)[C@H](C)O2)[C@H](C)[C@@H](O[C@@H]2O[C@H](C)C[C@H](N(C)C)[C@H]2O)[C@](C)(O)C[C@@H](C)CN(C)[C@H](C)[C@@H](O)[C@]1(C)O here?
Answer: inactive

Question: And the Potency [10]?
Answer: inactive

Question: What about the Potency [11] of the same compound?
Answer: inactive

Question: Which outcome [4] does the source give for CC(=O)N[C@@H]([C@@H](O)[C@H](O)[C@H](O)CO)[C@@H](O)CC(=O)C(=O)O here?
Answer: inactive

Question: What does the source list for Nc1ccc(N=Nc2ccccc2)c(N)n1?
Answer: outcome [4]: inactive; Potency [10]: inactive; Potency [11]: inactive

Question: What does the source list for O=C(NNCS(=O)(=O)O)c1ccncc1?
Answer: outcome [1]: inactive; Potency [14]: inactive; Potency [10]: 5.7 µM (active); Potency [11]: 3.98 µM (active)

Question: With CCCCC(=O)O[C@H]1CC[C@H]2[C@@H]3CCc4cc(O)ccc4[C@H]3CC[C@]12C as the compound, how does the outcome [1] read?
Answer: inactive

Question: And the Potency [14]?
Answer: inactive

Question: And the Potency [10]?
Answer: inactive

Question: And the Potency [11]?
Answer: inactive

Question: Which outcome [5] does the source give for Oc1cccc(O)c1O here?
Answer: inactive

Question: And the outcome [6]?
Answer: inactive

Question: And the Potency [7]?
Answer: inactive

Question: And the outcome [8]?
Answer: inactive

Question: What about the outcome [9] of the same compound?
Answer: inactive
